Screening results: PubChem, several laboratories
ALR inh – human ALR oxidase inhibition via reduced H2O2. purified ALR, DTT oxidation, H2O2 HRP-luminol luminescence. inhibition, % (test concentration not listed). 290,000 compounds, 3.8% hits. AID 485317;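 active = mean replicate inhibition above about 79%, with every replicate also reaching it, limit read from the data; inconclusive = only one of the two criteria met; inactive = mean below limit and not every replicate reaching it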
Rtt109 Vps75 – inhibitors of Candida albicans Rtt109/Vps75 histone acetyltransferase; Q5AAJ8; purified Rtt109/Vps75, ThioGlo CoA-SH fluorescence, 4 h; inhibition, % at 34.9 µM; 330,000 compounds, 0.16% hits; AID 540336;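 active = inhibition of at least 50% in every replicate; inconclusive = best replicate reaches 50% inhibition but some replicates fall short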
Target sequence (Q5AAJ8 whole entry, looked up): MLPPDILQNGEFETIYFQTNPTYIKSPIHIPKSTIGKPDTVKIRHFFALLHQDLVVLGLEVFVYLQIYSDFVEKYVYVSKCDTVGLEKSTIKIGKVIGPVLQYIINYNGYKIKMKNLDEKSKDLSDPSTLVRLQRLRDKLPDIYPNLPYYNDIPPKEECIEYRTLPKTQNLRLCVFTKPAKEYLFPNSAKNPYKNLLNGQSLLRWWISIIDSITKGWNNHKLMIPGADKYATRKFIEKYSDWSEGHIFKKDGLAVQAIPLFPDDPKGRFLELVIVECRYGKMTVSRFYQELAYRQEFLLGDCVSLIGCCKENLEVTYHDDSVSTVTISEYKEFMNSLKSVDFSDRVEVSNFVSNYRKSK
ABHD5-PLIN5 inh – ABHD5-PLIN5 protein interaction inhibition | Split G. princeps luciferase complementation, luminescence, 4 h | inhibition, % at 4 µM | 360,000 compounds, 0.78% hits;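 active = inhibition above the mean inhibition across every tested compound plus 3 SD, cut at about 22% in these data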;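 also: 0% = DMSO only wells and the 100% control is not disclosed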
PRMT1 FP inh – inhibitors of human PRMT1 | Q99873 | recombinant PRMT1, activity-based probe fluorescence polarization | inhibition, % at 2.79 µM | 370,000 compounds, 1.3% hits | AID 652257;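 active = inhibition above about 21% made by adding two undisclosed values, limit read from the data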
rCAG RNA binder – molecules binding r(CAG) RNA repeats; r(CAG) RNA repeat, TO-PRO-1 dye displacement fluorescence; inhibition, % at 3 µM; 370,000 compounds, 1.3% hits;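 active = inhibition above the plate cutoff, the mean of all test compounds on that plate plus 3 SD, cut at about 35% in these data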;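 also: 0% = DMSO alone and 100% = 100 µM mitoxantrone as full dye displacement; higher means more dye released from RNA so lower well fluorescence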
LANA-H2B inh – blocks KSHV LANA binding to histone H2A/H2B | cell-free LANA-H2A/H2B peptide, fluorescence polarization | inhibition, % (test concentration not listed) | 320,000 compounds, 0.6% hits | AID 2629; in the data active = inhibition mostly above about 10%, no sharp cut-off; inactive = mostly below about 6.7%
PRMT1 inh conf – confirmation of human PRMT1 inhibitors; 3,300 compounds, 42% hits; shares compounds with PRMT1 FP inh; recombinant His-PRMT1, activity-based probe fluorescence polarization; inhibition, % at 2.79 µM;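 active = mean inhibition across replicates above the hit cutoff derived for the earlier primary screen, cut at about 22% in these data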
* = called active by the depositor; ? = inconclusive; . = not tested or not shown. A selection: hits, their analogues and other compounds. The true share with any hit is near 5.9%.

SMILES	ALR inh	Rtt109 Vps75	ABHD5-PLIN5 inh	PRMT1 FP inh	rCAG RNA binder	LANA-H2B inh	PRMT1 inh conf
CCOC(=O)CC(=O)CSc1ncnc2c1nnn2-c1ccc(F)cc1	.	-43.4	-20.1	51.1*	10.8	0.0	92.2*
OC(Cc1ccnc2ccccc12)C(Cl)(Cl)Cl (stereo not drawn)	.	17.6	-1.9	-1.1	1.4	.	.
COc1ccccc1N1CCN(c2ncnc3n[nH]c(Br)c23)CC1	.	.	-3.1	-1.2	5.6	.	.
Cc1ccc(Nc2nc(-c3ccc(S(=O)(=O)N4CCOCC4)cc3)cs2)cc1	-1.6	-1.0	-10.3	26.2*	14.9	9.7	-0.8
CCOc1ccc(N2C(=O)CC(NC3CCN(C(=O)c4cccs4)CC3)C2=O)cc1 (stereo not drawn)	-9.9	-1.4	6.2	88.7*	-2.4	-0.8	-3.0
Cc1ccc(/C=C2/C(=O)c3ccc(C(=O)O)cc3C2=O)o1	.	18.1	7.9	40.6*	32.1	.	39.4*
COc1ccccc1/C=N/NC(=O)CSc1cc(C)nc2ccccc12	-81.2	4.8	-5.9	33.2*	-2.8	4.6	1.2
Cc1cc(SCC(=O)NN)c2cc(Br)ccc2n1	.	-0.2	-10.0	63.9*	9.3	0.5	60.2*
CCN(CC)CCCNc1ccc2ncn3c4ccc(O)cc4c(=O)c1c23	.	8.4	-52.1	116.0*	-33.1	.	132.7*
Nc1[nH]c2cc(Cl)ccc2c1C(=O)NCCc1ccc(Cl)cc1	.	.	.	1.9	8.3	.	.
O=C(N/N=C/C=C\c1ccco1)c1cccs1	-0.6	1.2	16.6	32.9*	21.7	2.4	23.1*
CC(=O)C1CCC2C3C=CC4=CC(=O)CCC4(C)C3CCC12C (stereo not drawn)	.	.	4.9	-1.5	-0.1	.	.
CCOC(=O)c1c(N)sc(N)c1C(=O)OCC	22.2	23.3	-6.2	30.6*	9.1	0.1	55.8*
Cc1onc(-c2c(F)cccc2Cl)c1C(=O)NC1CC1	-15.0	-3.3	-12.7	2.4	-0.4	4.3	.
Cc1cccc(NC(c2ccc(C)s2)c2ccc3ccc(C)nc3c2O)n1 (stereo not drawn)	-12.8	4.2	3.9	25.7*	2.5	-3.6	28.4*
CC(C)NC(=O)[C@]1(C#N)CC(=O)N(C)[C@@H]1c1ccccc1	.	.	.	-0.2	-0.3	.	.
S=c1[nH]c2ccc(Cc3ccc4[nH]c(=S)[nH]c4c3)cc2[nH]1	?	3.0	-18.3	30.2*	14.1	3.9	6.6
COc1cccc(C2CC(=O)N3CN(c4ccccc4F)CSC3=C2C#N)c1 (stereo not drawn)	-27.3	6.9	-12.5	6.8	17.3	-2.4	.
NC(=O)/C=C/C(=O)Nc1ccc(Cl)cc1	14.4	2.1	8.4	87.1*	-2.9	1.1	31.5*
CCC(C)(C)NC(=O)c1cc(S(=O)(=O)N2CCc3ccccc32)cn1C	-8.8	12.8	7.2	26.3*	0.2	0.6	3.6
C[C@H]1[C@@H](N(C)Cc2ccccc2)CC[C@@]23CCCN2C(=O)CCC[C@@H]13	.	.	.	-0.3	.	.	.
CC(C)CNC(=O)OCc1cn(Cc2ccc(F)cc2F)nn1	.	.	.	-5.4	-0.1	.	.
O=[N+]([O-])c1cccc(-c2cnc3ccccc3n2)c1	0.3	1.5	0.6	0.3	0.6	-0.9	.
O=C1Nc2ccc(Br)cc2C1(O)c1ccccc1 (stereo not drawn)	-4.6	-0.6	3.2	-0.1	-0.5	7.1	.
Cc1ccc(-n2c(Cc3cccs3)nnc2SCc2ccc([N+](=O)[O-])cc2)cc1	.	.	.	1.9	2.7	.	.
Cc1sc(Cc2nc(O)cs2)nc1-c1ccccc1	97.3*	-8.7	-28.5	58.0*	17.6	2.6	13.6
CCCCNC(=O)C1(C)CCN1C(=O)c1cccc(OC(C)=O)c1C (stereo not drawn)	.	.	-3.1	-2.6	0.2	.	.
C[C@@H]1C=C(C(=O)NCc2nc3ccccc3[nH]2)O[C@H](OCCCCO)C1	-0.9	3.9	-17.2	47.0*	0.0	2.6	33.1*
O=[N+]([O-])c1ccc(-c2csc3[n+]2CCS3)cc1	4.3	-4.2	-1.4	46.9*	9.9	-2.2	3.0
CSc1nc(=S)cc(C)[nH]1	.	-0.2	7.8	83.3*	-4.9	-0.8	88.8*
